Results as given in PubChem BioAssay AID624351 (Southern Research Specialized Biocontainment Screening …, 2012).
In all, about 2,400 compounds went through this assay and about 1,400 (58%) were called active.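 Rule for the calls: active = inhibition of 30% or more at any tested dose; inconclusive = primary hits over the limit that were never retested; inactive = the rest.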 The set was probably picked from earlier hits. The list shows a part of the results.

Assay: coupled detection enzyme interference, dose response, artefact control for MgcRacGAP inhibitor project, biochemical, coupled enzyme counter-screen (AID 624351);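 note: signal is the ADP detection kit reading of free GDP without any GAP enzyme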;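 for inhibition: 0% = median positive control wells and 100% = median negative control wells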
Conditions: ADP Hunter coupled enzyme counter-screen, fluorescence, no MgcRacGAP; series mostly up to 80 µM

SMILES | inhibition | IC50
C=CCc1cccc(Cl)c1OCCCNC1CCCC1 |  | inactive
CN(C)CCO/N=C(\c1ccc(Br)cc1)c1cccnc1 |  | inactive
COc1cc(/C=N/N=C2/C(=O)Nc3ccccc32)cc(OC)c1O |  | 59.2 µM (active)
O=c1c2ccccc2sn1-c1ccccc1F |  | inactive
Cc1ccc(/C=N/Nc2ccc(C(=O)O)cc2)s1 |  | 79.7 µM (active)
COc1cccc(OCC(O)CN2CCN(C)CC2)c1 (stereo not drawn) |  | inactive
Cc1[nH]ccc2c1[nH]c1cc(=O)ccc12 |  | 61.9 µM (active)
N#C/C(=C/c1ccc2c(c1)OCO2)C(=O)Nc1ccc(O)cc1 |  | 62.6 µM (active)
COc1ccccc1CNC(=O)C[C@@H]1C[C@H]2c3cc(N(C)C)ccc3O[C@H]2[C@H](CO)O1 |  | inactive
COc1ccc(CN2CCN(CCSc3ccc(C)cc3)CC2)c(OC)c1OC |  | inactive
COc1cc(/C=N/NC(=O)c2nc(C)cc(C)n2)ccc1O |  | 37.3 µM (active)
COc1cc(/C=N/NC(=O)c2cc(-c3ccccc3OC(C)C)nc3ccccc23)ccc1O |  | inactive
COc1cccc(CNc2ccc(N3CCC(C)CC3)cc2)c1OC |  | 6.68 µM (active)
Oc1ccc(Nc2ncnc3ccccc23)cc1 |  | 15.8 µM (active)
COc1cc(/C=N/NC(=S)Nc2cccc(C(=O)O)c2)ccc1O |  | 46.3 µM (active)
O=C(CNS(=O)(=O)c1ccccc1)N/N=C/c1ccc(O)cc1 |  | 61.6 µM (active)
Cc1sc2ncnc(N/N=C/c3ccc(O)cc3)c2c1C |  | 48.3 µM (active)
O=C(Nc1ccc(C2=NCCN2)cc1)c1ccc(C(=O)Nc2ccc(C3=NCCN3)cc2)c([N+](=O)[O-])c1 |  | inactive
O=C(CCN1CCCCCC1)Nc1ccc2c(c1)OCCO2 |  | inactive
COc1ccc(NCC(O)COc2ccc(C(C)(C)C)cc2)cc1 (stereo not drawn) |  | inactive
O=C(Oc1ccc(N(C(=O)c2ccncc2)S(=O)(=O)c2cccs2)cc1)c1ccncc1 |  | inactive
C/C(=N\Nc1cccc2cccnc12)c1ccc[nH]1 |  | inactive
O=C(Nc1ccc(O)cc1)c1ccccc1OCc1ccccc1 |  | 44.8 µM (active)

SMILES | inhibition | IC50
O=C(CN1CCCCC1)Nc1ccc(N2CCCCCC2)cc1 |  | inactive
O=C(CNC(=O)C1COc2ccccc2O1)N/N=C/c1ccc(O)cc1O (stereo not drawn) |  | 66.8 µM (active)
CN(C)/C=C/c1oc2ccc(O)cc2c1[N+](=O)[O-] |  | 14.2 µM (active)
COc1ccccc1CNCC(=O)N1CC(=O)Nc2ccccc21 |  | inactive
COc1ccc(NC(=O)c2cc3ccc(O)cc3o/c2=N\O)cc1 |  | 57.4 µM (active)
CCN(CC)c1ccc(/C=N/N2CCOCC2)c(O)c1 |  | 63.7 µM (active)
CCCS(=O)(=O)N1CCN(Cc2ccco2)CC1 |  | inactive
COC(=O)c1ccc(NC(=S)Nc2ccc(O)cc2)cc1 |  | 68.1 µM (active)
c1ccc(CNC23CC4CC(CC(C4)C2)C3)nc1 |  | inactive
C/C=C(\C)CN1CCN(c2ccc(C)cc2)CC1 |  | inactive
CC/C(=C\c1ccc(N(C)C)cc1)c1ccncc1 |  | 29.7 µM (active)
N#Cc1ccccc1S(=O)(=O)N1CCN(C(=O)Cc2coc3cc(O)ccc23)CC1 |  | 33.6 µM (active)
COc1ccc(NC(=S)NNS(=O)(=O)c2ccc3ccccc3c2)c(OC)c1 |  | inactive
COc1ccc(/C=N/n2c(-c3n[nH]c4c3CCC4)n[nH]c2=S)cc1OC |  | 61.5 µM (active)
Nc1ccc2c(c1)OC1(CCCC1)O2 |  | 26 µM (active)
Cn1c(=O)[nH]c(=O)c2c1[nH]c(=S)n2Cc1ccccc1 |  | 19.2 µM (active)
C[n+]1c(-c2ccc(C=NNC(=O)c3ccc(C(=O)NN=Cc4ccc(-c5cn6ccccc6[n+]5C)cc4)cc3)cc2)cn2ccccc21 |  | inactive
O=C1C=CC(=O)N1c1ccccc1N1C(=O)C=CC1=O |  | inactive
COc1cc(/C=C/C(=O)OCC(=O)c2ccc[nH]2)ccc1O |  | 25.9 µM (active)
COc1ccc2c(c1)c(C(=O)N/N=C/c1ccc(O)c(O)c1)c(C)n2C |  | 22 µM (active)
COc1ccc(NC2CCCN(C(=O)CCN3CCCC3=O)C2)cc1OC (stereo not drawn) |  | inactive
CN(C)CCNc1ccc2nnn3c4ccc(O)cc4c(=O)c1c23 | -17.4% [at 40 µM] (inactive) | 
COc1cc(/C=N/NC(=O)CCC(=O)Nc2ccc(F)cc2)ccc1O |  | 36.4 µM (active)

SMILES | inhibition | IC50
CC1(C)OC(C)(C)/C(=C/Nc2ccc(O)cc2)C1=O |  | 22.2 µM (active)
CCCCc1nc2ccccc2c(NC(=O)CN2CCN(C)CC2)c1CCC |  | inactive
Cc1ccc(-c2cc(C(=O)N3CCN(c4ccc(O)cc4)CC3)c3ccccc3n2)cc1 |  | 83.4 µM (active)
O=C(COc1ccccc1C(=O)N/N=C\c1ccc(O)c(O)c1)N/N=C/c1ccc(O)c(O)c1 |  | 28.8 µM (active)
O=C(CC(c1ccccc1)c1ccccc1)Nc1ccc(O)cc1 |  | 56.5 µM (active)
Cc1ccc(S(=O)(=O)Oc2ccc(/C=C3\C(=N)N4N=C(S(C)(=O)=O)SC4=NC3=O)cc2)cc1 |  | inactive
O=C(CSc1ccc2ccccc2c1)N1CCN(c2ccc(O)cc2)CC1 |  | 46.5 µM (active)
CC(C(=O)NC1CCCCC1)N1CCN(C)CC1 (stereo not drawn) |  | inactive
Cc1c(Cl)cccc1Nc1n[nH]c(=S)s1 |  | 78.7 µM (active)
Nc1c(/C=C2/C=CC(=O)C(O)=C2)c(=O)nc2sc(CC(=O)N3CCCC3)nn12 |  | 59.4 µM (active)
Cn1c(=O)c2c([nH]c(=S)n2CCCc2ccccc2)n(C)c1=O |  | 11.4 µM (active)
N#C/C(=C/c1ccc(O)c(O)c1)C(=O)NCc1ccc(Cl)cc1 |  | 36.5 µM (active)
Cc1cc2[nH]c3c(c[n+](C)c4ccccc34)c2cc1C |  | inactive
COCC(C)NCc1ccc(OC)c(Br)c1 (stereo not drawn) |  | inactive
Cc1cccc(N2C(S)=C(C#N)C(=O)NC2c2ccco2)c1 (stereo not drawn) |  | inactive
CC(C)[C@H](N[C@@H](C)c1ccccc1)c1c(O)ccc2ccccc12 |  | 17.4 µM (active)
Oc1cccc2c(NC(=S)Nc3ccc(OC(F)F)cc3)cccc12 |  | 83.5 µM (active)
COc1cc(/C=C/C(=O)OCC(=O)N2CCCc3ccccc32)ccc1O |  | 27.8 µM (active)
NC(CSS(=O)(=O)O)=NCCC12CC3CC(CC(O)(C3)C1)C2 |  | inactive
COc1cc(/C=N/N2CCN(c3ccccc3OC)CC2)ccc1O |  | 36.5 µM (active)
CCN(CC)c1ccc(NS(=O)(=O)c2ccc(-c3ccc(=O)[nH]n3)o2)c(C)c1 |  | inactive
COc1cc(/C=N/NC(=O)CNc2n[nH]c(=O)[nH]c2=O)ccc1O |  | 39.7 µM (active)
CNC(=S)Nc1ccc(Nc2ccccc2)cc1 |  | 71.8 µM (active)

SMILES | inhibition | IC50
Cc1ccc(C2CC(=O)N3CN(c4ccc(Br)cc4)CSC3=C2C#N)o1 (stereo not drawn) |  | inactive
CCN(CC)CCNc1ccc(C)c2sc3ccc(O)cc3c(=O)c12 |  | 33.2 µM (active)
Cc1ccccc1CN1CCN(C(=O)c2cccc3ccccc23)CC1 |  | inactive
COc1ccc(NCc2ccsc2)cc1 |  | 28.9 µM (active)
Cc1cc(Cl)cc2sc(=S)[nH]c12 |  | 81.5 µM (active)
Nc1nc(Sc2ccc([N+](=O)[O-])c3nonc23)c2[nH]cnc2n1 |  | inactive
COc1cccc(NC2=C(C#N)C(=O)NC(c3cccc(OC)c3O)S2)c1 (stereo not drawn) |  | inactive
CCN1CCN(CCOc2ccccc2OCc2ccccc2)CC1 |  | inactive
CCN(CC)C(=O)C1CCCN(Cc2ccc3c(c2)OCO3)C1 (stereo not drawn) |  | inactive
Nc1ccccc1Nc1ccccc1 |  | 34 µM (active)
O=[N+]([O-])c1ccc(N2CCN(CCOCCO)CC2)c([N+](=O)[O-])c1 |  | inactive
CN(C)c1ccc(N=Cc2nc(-c3ccccc3)oc2OC(=O)c2cccc(Br)c2)cc1 |  | inactive
CCOc1cc(/C=C(\C#N)c2[nH]nc(N)c2C#N)ccc1O |  | 45.7 µM (active)
Cc1ccccc1OCCN1CCCC1 |  | inactive
CCN1CCN(Cc2ccc(NC(=O)c3ccc(C)c(/C=C/c4cnc(Nc5cc(N6CCNCC6)nc(C)n5)cn4)c3)cc2C(F)(F)F)CC1 |  | inactive
COc1cc(CN2CCN(Cc3ccc(C(F)(F)F)cc3)CC2)cc(OC)c1OC |  | inactive
CC(C)N1CCN(C(=O)c2cccc(Cl)c2)CC1 |  | inactive
OCCN1CCN(C(=S)Nc2cccc(C(F)(F)F)c2)CC1 |  | inactive
CCOc1cc(/C=N/NC(=O)c2cc(C3CC3)[nH]n2)ccc1O |  | 56.1 µM (active)
CCCCCCCCCCCCCCCC[N+](C)(C)Cc1ccc(F)cc1 |  | inactive
Oc1ccc2ccc(Cl)cc2c1 |  | 53.9 µM (active)
CC(C)N=c1scc(-c2ccco2)n1/N=C/c1ccc(O)c(O)c1 |  | 63.8 µM (active)
Cc1ccc(NCCN(C)C)c2c(=O)c3cc(O)ccc3sc12 |  | 46.3 µM (active)

SMILES | inhibition | IC50
COc1cc2c(cc1NC(=S)Nc1ccccc1C)oc1ccccc12 |  | 41.1 µM (active)
CCCCn1c(C)cc2cc(O)ccc21 |  | 30.4 µM (active)
CCOc1cc(N2CCOCC2)c(OCC)cc1NC(=O)c1ccc(C)s1 |  | 65.1 µM (active)
Clc1cccc(-c2ccc(C=Nc3ccc(N4CCOCC4)cc3)o2)c1Cl |  | 14.8 µM (active)
COc1cc(-c2ncc3ccccn23)cc(OC)c1OC |  | inactive
COc1ccccc1CNCC(=O)NCc1ccc(C)cc1 |  | inactive
CCn1c(=O)c2c3c(sc2n2c(=S)[nH]nc12)CCC3 |  | 25 µM (active)
COc1cc(/C=N/NC(=O)C(C)n2nnc3ccccc32)ccc1O (stereo not drawn) |  | 23.6 µM (active)
OCCN(CCO)c1ccc2ccccc2c1 |  | 65 µM (active)
CCN1CCN(c2ccc(N=Cc3ccccc3O)cc2)CC1 |  | 24.5 µM (active)
Oc1ccc(/C=N/NC(=S)NCc2ccco2)cc1 |  | 44.4 µM (active)
COc1ccc(C2NC(=O)C(C#N)=C(S)N2c2cccc(C)c2)cc1OC (stereo not drawn) |  | inactive
CCOC(=O)c1c(NC(=O)CN(C)C2CCN(C)CC2)sc(C(=O)Nc2ccccc2)c1C |  | inactive
Cn1c(N=Nc2ccc(N3CCOCC3)cc2)[n+](C)c2ccccc21 |  | 58.3 µM (active)
COc1ccccc1Nc1n[nH]c(=S)s1 |  | 46.8 µM (active)
NC(=O)N/N=C/c1ccc(N2CCOCC2)s1 |  | 45.8 µM (active)
C#CCOCCOCCOCCNc1nc(N2CCN(C(=O)C([C@@H](C)O)n3cc([C@@H](N)CCCCN)nn3)CC2)nc(N2CCN(C(=O)[C@H](CCCN=C(N)N)n3cc(C(N)[C@@H](C)CC)nn3)CC2)n1 (stereo partly drawn) |  | inactive
CC(C)N(c1ccccc1)c1ccc(NC(=S)NCCN(C)C)cc1 |  | inactive
S=c1[nH]nc2ccccn12 |  | 24 µM (active)
CCOc1cc(/C=C2\C(=O)N(Cc3ccco3)C(C)=C2C(=O)OC)ccc1O |  | 68.7 µM (active)
CCc1nc(Nc2ccc(N3CCN(C(C)=O)CC3)cc2)c2oc3ccccc3c2n1 |  | 40.2 µM (active)
